Laboratory results: PubChem BioAssay
For some assays here: Measured potencies and affinities stand elsewhere. The list shows a part of the results. Activity calls are given as the source filed them.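 Rule for the calls, unless noted: active = primary screen hit whose fluorescence ratio, in both repeats, exceeds the weak agonist control mean by 3 SD; inactive = the rest.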

Key:
[1] = test system: TRPC4 beta (transient receptor potential cation channel C4), mouse; experiment: TRPC4 cation channel opening, retest – cell-based, Fluo4 calcium, HEK293 TRPC4beta/mu-opioid, duplicates, 10 µM, confirmation (AID 2426;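 active = fluorescence ratio normalized to control raised more than 50% in primary screen plus both repeat runs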); details: Fluo4 calcium fluorescence, at 10 µM; stronger effect = higher value
[2] = test system: transient receptor potential cation channel C4 beta (TRPC4), mouse; experiment: TRPC4 cation channel opening, second retest – cell-based, second round, Fluo4, HEK293 TRPC4beta/mu-opioid, 1 µM, confirmation (AID 2461;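 active = primary screen active and over 50% activation in each of two duplicate runs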); details: Fluo4 calcium fluorescence, at 1 µM; stronger effect = higher value
[3] = test system: TRPC4 (transient receptor potential cation channel C4 beta), mouse; experiment: potentiation of DAMGO EC20 TRPC4 response – cell-based, second round, Fluo-4, HEK293 TRPC4beta/mu-opioid, 1 µM, confirmation (AID 2554); details: DAMGO EC20, Fluo-4 calcium flux, at 1 µM; stronger effect = higher value
[4] = test system: TRPC4 beta (transient receptor potential cation channel C4), mouse; experiment: potentiation of DAMGO EC20 TRPC4 response – cell-based, Fluo-4, HEK293 TRPC4beta/mu-opioid, confirmation (AID 2555;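 active = primary screen hit whose calcium fluorescence ratio, in both repeats, exceeds the weak agonist control mean by 3 SD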); details: DAMGO EC20, Fluo-4 calcium flux, at 10 µM; stronger effect = higher value
[5] = biological target: Short transient receptor potential channel 4 (Mus musculus) (UniProt Q9QUQ5); experiment: blockers of DAMGO-evoked TRPC4 calcium flux – cell-based, Fluo4, HEK293 TRPC4beta/mu-opioid, confirmation (AID 2636;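 active = calcium signal cut by more than 3 SD below the full-agonist control yet still positive, in both repeats and the earlier primary screen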); details: at 10 µM; stronger effect = higher value
[6] = biological target: Short transient receptor potential channel 4 (Mus musculus) (UniProt Q9QUQ5); experiment: blockers of DAMGO-evoked TRPC4 calcium flux – cell-based, second round, Fluo4, HEK293 TRPC4beta/mu-opioid, 1 µM, confirmation (AID 2637;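 active = calcium signal ratio cut to more than 3 SD under the fully stimulated control mean yet still positive, in both repeats and the primary screen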); details: at 1 µM; stronger effect = higher value
[7] = biological target: Short transient receptor potential channel 4 (Mus musculus) (UniProt Q9QUQ5); experiment: calcium entry via TRPC4 opening agents – cell-based, HEK293 TRPC4/mu-opioid, Fluo-4 calcium, dose response (AID 434937;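 active = primary screen activator hit with a dose response curve and TRPC4 channel activation at any tested dose; inactive = no activation, no dose response, or not a primary hit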)
[8] = biological target: Short transient receptor potential channel 4 (Mus musculus) (UniProt Q9QUQ5); experiment: potentiation of DAMGO-evoked TRPC4 calcium signal – cell-based, HEK293 TRPC4/mu-opioid, Fluo-4 calcium, EC20 DAMGO, dose response (AID 434941;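 active = earlier screen potentiator hit that boosts the TRPC4 ion channel at some dose, with a dose response; inactive = no potentiation, no dose response, or not a prior hit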;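 note: calcium entry triggered by an EC20 dose of DAMGO at the co-expressed mu-opioid receptor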)
[9] = biological target: Short transient receptor potential channel 4 (Mus musculus) (UniProt Q9QUQ5); experiment: block of DAMGO-driven TRPC4 calcium entry – cell-based, HEK293 TRPC4/mu-opioid, Fluo-4 calcium, dose response (AID 434942;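 active = primary screen inhibitor hit that blocks the TRPC4 channel at some tested dose, yielding a dose curve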)
[10] = biological target: Short transient receptor potential channel 6 (Mus musculus) (UniProt Q61143); experiment: TRPC6 blockade by TRPC4 inhibitor hits – cell-based, HEK293, membrane potential dye, duplicate, selectivity assay for TRPC4 inhibitor project, confirmation (AID 434948;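 active = active in primary screen and both duplicates, each dropping signal beyond three positive-control SD with fluorescence still positive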); details: HEK293 TRPC6, membrane potential dye fluorescence, at 10 µM, stimulated with maximal-effect acetylcholine; stronger effect = higher value
[11] = biological target: Short transient receptor potential channel 6 (Mus musculus) (UniProt Q61143); experiment: TRPC6 opening by TRPC4 activator hits – cell-based, HEK293, membrane potential dye, duplicate, selectivity assay for TRPC4 activator project, confirmation (AID 434950;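 active = membrane potential signal rise above negative control mean plus 3 SD in both duplicates, also active in the earlier TRPC4 screen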); details: HEK293 TRPC6, membrane potential fluorescence, at 10 µM; activation: stronger effect = higher value; outcome: activation
[12] = biological target: Short transient receptor potential channel 6 (Mus musculus) (UniProt Q61143); experiment: positive modulators of mouse TRPC6 channel – HEK293 cells, membrane potential dye, duplicate, selectivity assay for TRPC4 potentiator project, confirmation (AID 434952;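 active = compound raising the membrane signal above positive-control mean plus 3 SD in both repeats, and a primary screen hit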); details: HEK293 TRPC6, membrane potential dye fluorescence, at 10 µM, maximal acetylcholine added after compound; stronger effect = higher value
[13] = biological target: Short transient receptor potential channel 4 (Mus musculus) (UniProt Q9QUQ5); experiment: calcium flux activators in TRPC4/5HT1a cells, counter-screen for TRPC4 activator project, cell-based, second counter screen, HEK293 TRPC4/5HT1a, Fluo-4 (AID 434977;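 active = calcium signal rise above buffer-control mean plus 5 SD in both duplicates, and also a hit in the primary screen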); details: Fluo-4 calcium flux, at 10 µM; stronger effect = higher value
[14] = serotonin-gated TRPC4 signal block – cell-based, second counter screen, HEK293 TRPC4/5HT1a, Fluo-4, counter-screen for TRPC4 inhibitor project, confirmation (AID 434978;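 active = primary screen active whose calcium signal fell more than 3 SD beyond the full-serotonin control mean in both duplicate plates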;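 note: serotonin given first at submaximal then at maximal dose after compound preincubation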); details: Fluo-4 calcium flux, at 10 µM, serotonin added to trigger calcium flux; stronger effect = higher value
[15] = test system: TRPC4 (mouse), co-expressed with 5HT1a in HEK293; experiment: enhancement of serotonin-evoked TRPC4 response – cell-based, second counter screen, HEK293 TRPC4/5HT1a, Fluo-4, counter-screen for TRPC4 potentiator project, confirmation (AID 434979;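 active = signal rise over 3 SD above mean of control wells given weak agonist, in both repeats and first screen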); details: Fluo-4 calcium flux, at 10 µM, serotonin added at its EC20 dose; stronger effect = higher value
[16] = nonspecific calcium rise without TRPC4 – cell-based, HEK293 mu-opioid receptor line, counter-screen for TRPC4 activator project, confirmation (AID 449723;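 active = hit in primary screen, with calcium signal over 5 SD above buffer well mean in both duplicates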;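 note: counter screen cells carry the mu-opioid receptor alone and lack TRPC4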); details: HEK293 mu-opioid cells, Fluo-4 calcium fluorescence, at 10 µM; stronger effect = higher value
[17] = nonspecific potentiation of DAMGO calcium response – cell-based, HEK293 mu-opioid receptor line, counter-screen for TRPC4 allosteric potentiator project, confirmation (AID 449724;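 active = calcium signal rise more than 3 SD above the low-dose agonist control mean, in both duplicate plates and the primary screen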); details: HEK293 mu-opioid receptor cells, Fluo-4 calcium flux, at 10 µM, compound added before EC20 DAMGO stimulus; stronger effect = higher value
[18] = parental CHO-K1 cell activation, no KCNQ2 – FluxOR thallium flux, duplicate, counter-screen for KCNQ2 potentiator project, confirmation (AID 2282;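 active = signal rise of at least 3 SD above the untreated control mean, in both duplicate wells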;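 note: counter screen of KCNQ2 potentiator hits so any rise reflects channel-independent effects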); details: parental CHO-K1 cells, FluxOR thallium flux fluorescence; at 10 µM; stronger effect = higher value; zero = vehicle mean+3SD, 100% = vehicle-minus-blank window
[19] = biological target: Potassium voltage-gated channel subfamily KQT member 1 (Homo sapiens) (UniProt P51787); experiment: KCNQ1 activation in stable CHO cells – cell-based, FluxOR thallium flux, selectivity assay for KCNQ2 potentiator project, confirmation (AID 2283;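 active = fluorescence ratio rise of at least 3 SD of vehicle wells above their mean, in both replicate wells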;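 note: 0% = vehicle mean plus 3 SD and 100% = vehicle minus unstimulated blank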); details: FluxOR thallium flux fluorescence, at 10 µM, stronger effect = higher value, beyond 3SD, as % of vehicle-control signal
[20] = biological target: Potassium voltage-gated channel subfamily KQT member 2 (Rattus norvegicus) (UniProt O88943); experiment: KCNQ2 potassium channel activity enhancers – cell-based, CHO, FluxOR thallium flux, duplicate, confirmation (AID 2287;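 active = fluorescence ratio rising 3 SD or more over the vehicle control mean in both replicates, plus primary screen hit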;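 note: peak minus minimum thallium fluorescence divided by baseline after K/Tl stimulus; 0% = vehicle mean plus 3 SD and 100% = vehicle minus unstimulated blank difference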); details: CHO-KCNQ2 cells, FluxOR thallium flux fluorescence; at 10 µM; stronger effect = higher value
Chain of Potassium voltage-gated channel subfamily KQT member 2 (Rattus norvegicus) (O88943 whole entry, looked up): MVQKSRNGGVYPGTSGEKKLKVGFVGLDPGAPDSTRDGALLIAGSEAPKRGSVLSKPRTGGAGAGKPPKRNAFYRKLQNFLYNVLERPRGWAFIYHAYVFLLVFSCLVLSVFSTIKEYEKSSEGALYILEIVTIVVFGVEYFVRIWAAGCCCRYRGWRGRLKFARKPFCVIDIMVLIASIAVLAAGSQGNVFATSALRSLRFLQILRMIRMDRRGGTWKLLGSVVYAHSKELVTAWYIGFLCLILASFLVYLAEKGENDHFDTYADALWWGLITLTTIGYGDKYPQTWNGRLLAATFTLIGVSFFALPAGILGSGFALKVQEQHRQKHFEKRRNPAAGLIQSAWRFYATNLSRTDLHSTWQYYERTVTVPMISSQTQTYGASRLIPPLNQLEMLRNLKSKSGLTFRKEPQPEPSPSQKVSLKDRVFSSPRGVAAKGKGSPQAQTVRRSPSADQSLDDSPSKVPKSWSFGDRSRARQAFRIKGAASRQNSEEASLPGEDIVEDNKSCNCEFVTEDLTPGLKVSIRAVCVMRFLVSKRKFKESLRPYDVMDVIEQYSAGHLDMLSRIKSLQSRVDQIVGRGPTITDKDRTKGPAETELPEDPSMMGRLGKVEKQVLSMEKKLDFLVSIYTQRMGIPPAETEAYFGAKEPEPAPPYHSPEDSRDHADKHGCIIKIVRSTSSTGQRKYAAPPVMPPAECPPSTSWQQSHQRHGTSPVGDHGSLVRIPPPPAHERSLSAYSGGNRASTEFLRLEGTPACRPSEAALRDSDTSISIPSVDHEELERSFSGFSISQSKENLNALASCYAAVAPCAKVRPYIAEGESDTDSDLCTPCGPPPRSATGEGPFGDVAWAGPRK

Chain of Short transient receptor potential channel 6 (Mus musculus) (Q61143 whole entry, looked up): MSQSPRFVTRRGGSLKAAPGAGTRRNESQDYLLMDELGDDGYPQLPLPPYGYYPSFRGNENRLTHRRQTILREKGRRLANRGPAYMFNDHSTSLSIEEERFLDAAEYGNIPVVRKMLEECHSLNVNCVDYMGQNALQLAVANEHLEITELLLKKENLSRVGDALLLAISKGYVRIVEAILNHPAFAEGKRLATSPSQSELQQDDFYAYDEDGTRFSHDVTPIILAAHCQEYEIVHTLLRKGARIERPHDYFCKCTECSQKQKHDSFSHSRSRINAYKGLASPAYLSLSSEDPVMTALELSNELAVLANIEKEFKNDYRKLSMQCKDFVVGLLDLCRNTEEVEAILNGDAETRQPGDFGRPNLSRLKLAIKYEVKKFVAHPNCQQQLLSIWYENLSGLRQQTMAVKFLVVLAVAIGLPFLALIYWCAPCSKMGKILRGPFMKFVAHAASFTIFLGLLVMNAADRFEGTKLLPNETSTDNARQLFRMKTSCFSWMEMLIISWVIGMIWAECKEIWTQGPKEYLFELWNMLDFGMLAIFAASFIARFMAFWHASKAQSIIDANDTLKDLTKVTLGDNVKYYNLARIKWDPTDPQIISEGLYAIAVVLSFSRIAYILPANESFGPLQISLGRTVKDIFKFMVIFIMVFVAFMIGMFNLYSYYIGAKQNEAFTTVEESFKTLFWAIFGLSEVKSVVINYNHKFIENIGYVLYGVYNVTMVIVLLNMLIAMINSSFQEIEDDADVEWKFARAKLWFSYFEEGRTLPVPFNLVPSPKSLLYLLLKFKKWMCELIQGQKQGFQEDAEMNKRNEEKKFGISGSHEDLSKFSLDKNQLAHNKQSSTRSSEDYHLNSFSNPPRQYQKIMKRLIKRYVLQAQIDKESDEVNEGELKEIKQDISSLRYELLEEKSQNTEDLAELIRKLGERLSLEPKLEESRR
Chain of Short transient receptor potential channel 4 (Mus musculus) (Q9QUQ5 whole entry, looked up): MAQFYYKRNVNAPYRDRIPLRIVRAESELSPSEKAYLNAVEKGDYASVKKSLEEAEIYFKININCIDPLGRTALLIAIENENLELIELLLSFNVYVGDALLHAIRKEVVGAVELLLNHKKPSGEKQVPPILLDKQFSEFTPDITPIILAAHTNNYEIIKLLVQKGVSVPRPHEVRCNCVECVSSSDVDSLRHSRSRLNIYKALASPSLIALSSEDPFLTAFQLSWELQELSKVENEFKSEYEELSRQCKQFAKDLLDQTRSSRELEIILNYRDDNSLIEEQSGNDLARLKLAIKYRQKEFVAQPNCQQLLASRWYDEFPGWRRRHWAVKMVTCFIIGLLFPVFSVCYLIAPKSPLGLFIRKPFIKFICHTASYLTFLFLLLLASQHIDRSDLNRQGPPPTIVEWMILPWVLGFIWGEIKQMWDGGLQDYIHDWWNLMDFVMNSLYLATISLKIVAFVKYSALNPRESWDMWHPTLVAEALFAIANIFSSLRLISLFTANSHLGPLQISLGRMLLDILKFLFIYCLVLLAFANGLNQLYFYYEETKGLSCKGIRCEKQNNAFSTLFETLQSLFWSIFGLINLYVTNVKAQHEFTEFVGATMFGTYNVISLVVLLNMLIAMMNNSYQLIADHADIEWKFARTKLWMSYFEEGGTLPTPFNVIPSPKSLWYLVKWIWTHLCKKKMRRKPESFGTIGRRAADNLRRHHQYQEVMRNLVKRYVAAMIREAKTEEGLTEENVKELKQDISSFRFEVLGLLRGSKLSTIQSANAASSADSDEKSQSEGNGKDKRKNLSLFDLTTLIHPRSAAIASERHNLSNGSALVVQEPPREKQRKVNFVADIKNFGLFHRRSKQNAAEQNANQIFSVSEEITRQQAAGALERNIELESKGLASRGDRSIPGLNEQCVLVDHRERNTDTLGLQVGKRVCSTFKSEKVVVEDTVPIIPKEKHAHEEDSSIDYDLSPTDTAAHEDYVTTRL
Chain of Potassium voltage-gated channel subfamily KQT member 1 (Homo sapiens) (P51787 whole entry, looked up): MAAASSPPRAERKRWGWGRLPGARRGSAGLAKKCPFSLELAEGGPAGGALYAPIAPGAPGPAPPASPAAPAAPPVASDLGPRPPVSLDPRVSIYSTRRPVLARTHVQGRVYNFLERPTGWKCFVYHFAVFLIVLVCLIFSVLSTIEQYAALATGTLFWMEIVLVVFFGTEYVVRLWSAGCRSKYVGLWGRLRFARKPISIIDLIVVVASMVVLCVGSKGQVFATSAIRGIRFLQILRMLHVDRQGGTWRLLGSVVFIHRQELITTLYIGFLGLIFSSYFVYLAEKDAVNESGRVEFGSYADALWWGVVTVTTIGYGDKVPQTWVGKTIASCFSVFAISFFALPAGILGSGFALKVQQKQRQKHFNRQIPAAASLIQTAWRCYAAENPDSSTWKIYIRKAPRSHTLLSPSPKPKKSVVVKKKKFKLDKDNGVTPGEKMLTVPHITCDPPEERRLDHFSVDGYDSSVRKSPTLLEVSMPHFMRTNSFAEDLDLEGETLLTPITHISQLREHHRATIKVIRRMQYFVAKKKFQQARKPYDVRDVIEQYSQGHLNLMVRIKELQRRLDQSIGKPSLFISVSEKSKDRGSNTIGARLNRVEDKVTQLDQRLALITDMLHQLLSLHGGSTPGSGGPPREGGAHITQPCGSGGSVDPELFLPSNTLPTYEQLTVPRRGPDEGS

CCOC(=O)C1=C(C)N(C)C(=S)NC1c1cccc(Cl)c1Cl (configuration not stated)
inactive: outcome [1] | outcome [2] | outcome [3] | outcome [5] | outcome [6] | outcome [7] | outcome [8] | outcome [9] | outcome [10] | outcome [11] | outcome [12] | outcome [13] | outcome [14] | outcome [15] | outcome [16] | outcome [17]
active: potentiation [4] 25%

C=CCOc1ccc(Br)cc1/C=N/O
inactive: outcome [1] | outcome [2] | outcome [3] | outcome [4] | outcome [5] | outcome [6] | outcome [7] | outcome [8] | outcome [9] | outcome [10] | outcome [11] | outcome [12] | outcome [13] | outcome [14] | outcome [15] | outcome [16] | outcome [17]

CCCn1nc(C(=O)NC2CCCc3ccccc32)c2ccccc2c1=O (configuration not stated)
active: potentiation [4] 22% | potentiation [15] 19.5%
inactive: outcome [1] | outcome [2] | outcome [3] | outcome [5] | outcome [6] | outcome [7] | outcome [8] | outcome [9] | outcome [10] | outcome [11] | outcome [12] | outcome [13] | outcome [14] | outcome [16] | outcome [17]

CCOc1ccc(Nc2nc(Cc3nnc(SCC(=O)c4ccc(C)cc4)o3)cs2)cc1
inactive: outcome [1] | outcome [2] | outcome [3] | outcome [4] | outcome [5] | outcome [6] | outcome [7] | outcome [8] | outcome [9] | outcome [10] | outcome [11] | outcome [12] | outcome [13] | outcome [14] | outcome [16] | outcome [17]
active: potentiation [15] 8.2%

CC(=O)Cn1ncc(N2CCOCC2)cc1=O
inactive: outcome [1] | outcome [2] | outcome [3] | outcome [4] | outcome [5] | outcome [6] | outcome [7] | outcome [8] | outcome [9] | outcome [10] | outcome [11] | outcome [12] | outcome [13] | outcome [14] | outcome [15] | outcome [16] | outcome [17]

CCN(CC)CCNC(=O)c1cc2c(-c3cccc(OC)c3)nn(C)c2s1
inactive: outcome [1] | outcome [2] | outcome [3] | outcome [4] | outcome [5] | outcome [6] | outcome [7] | outcome [8] | outcome [9] | outcome [10] | outcome [11] | outcome [12] | outcome [13] | outcome [14] | outcome [16] | outcome [17]
active: potentiation [15] 20.8%

CC(=O)NNC(=O)c1csc(Cc2c(Cl)sc3ccc(Cl)cc23)n1
inactive: activation over 3SD threshold [19] -5%
active: activity increase over 3SD of controls [18] 26.3% | potentiation, less the hit threshold [20] 12.3%

Cc1nn(-c2ccccc2)c2nc(-c3ccccc3)cc(C(=O)N3CCOCC3)c12
inactive: outcome [1] | outcome [2] | outcome [3] | outcome [5] | outcome [6] | outcome [7] | outcome [8] | outcome [9] | outcome [10] | outcome [11] | outcome [12] | outcome [13] | outcome [14] | outcome [16] | outcome [17]
active: potentiation [4] 15% | potentiation [15] 34.4%
